{
  "source": "the supplement of paper PMC6555819",
  "data": [
    {"test_system": "PPARa:RXRa (NR concentration 270 nM, RXRa partner concentration 90 nM)", "test": "PBM binding z-score (relative to random genomic background probes); higher = stronger binding; sequences stand for … in GC…GCGATTGACAGCGTAGAATGAAGG", "method": "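Protein-binding microarray (Agilent 4x180K custom design, double-stranded 60-nt probes: 5' GC cap, 34-nt variable region, 24-nt constant primer region; full probe sequence given). Purified or IVT nuclear receptor:RXRα heterodimers (3:1 NR:RXRα, mostly 270:90 nM) or homodimers were incubated for 1 h in PBS with 2% milk and no ligand, then detected with Alexa488 antibodies. Fluorescence from o1-orientation probes (~5 replicates averaged) was converted to z-scores against 500 random hg19 background probes. Variable regions are seed direct-repeat (DR0–DR5) sites, all their single-nucleotide variants and half-site ablations.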", "values": [
      {"sequence": "TAGCCTAGGTCATGGGCCAGTGTACCACGCGAAC", "PBM binding z-score": 4.38},
      {"sequence": "AACGAAAGGTCGAAGGTGAGTATACCCACCCGAA", "PBM binding z-score": 4.89},
      {"sequence": "TCTTGTAGATCAATAGAAGTTAAGAAAGTGCGCT", "PBM binding z-score": 0.693},
      {"sequence": "TCTAGTTGGTCACGGAGGGCACACACGACGGGTA", "PBM binding z-score": 1.38},
      {"sequence": "GGAACGAGGGCATTCGAGTTCATAGCATGGCGAT", "PBM binding z-score": 2.7},
      {"sequence": "ATTTGTAGGTTACATCCGGGTCATTCAGGCTATG", "PBM binding z-score": 4.12},
      {"sequence": "CGAACTAGGTCATTGACAGGACAATGAATAGTAA", "PBM binding z-score": 5.06},
      {"sequence": "CCTTACGGGTCACGTGGTTATAGCACGACGAGCG", "PBM binding z-score": 5.88},
      {"sequence": "TATAAAGGGTCAAAGGCCAGAGTACGAATGTCGA", "PBM binding z-score": 6.43},
      {"sequence": "AGTCAAAGTTCATCTAGGTCACGTAAGATATGCT", "PBM binding z-score": 5.68},
      {"sequence": "AGAATGAGGTTACCAAAGGTCAGGGAAACGCTTG", "PBM binding z-score": 5.55},
      {"sequence": "CGAACTAGGTCGAGGACAGTGAATCTCCGCACGC", "PBM binding z-score": 1.75},
      {"sequence": "ATATGTAGGTTAGCTGGGGTCCTTCAGACTAGGC", "PBM binding z-score": 2.78},
      {"sequence": "CCTAGCAGGCCAATCTAGGTCACTCAAGGCTTGA", "PBM binding z-score": 3.15},
      {"sequence": "CCTACTGGGCCAAAAAGTTCATTGATGCCGATAA", "PBM binding z-score": 1.72},
      {"sequence": "GATACAGGGTCGGCTAGAGGCCAGAGTATGGAAA", "PBM binding z-score": 1.36},
      {"sequence": "CCGACGGGGGCAAAGGTTACCATACTCAGTACGA", "PBM binding z-score": 6.41},
      {"sequence": "AATACAGGGTGACTAGGCCAGAGTAGGTACGAAT", "PBM binding z-score": 1.7},
      {"sequence": "CTCGAAAGGTCGTGCTCAGATGAGTATACCAAAC", "PBM binding z-score": 4.71},
      {"sequence": "CAAACAAGGTCAAAGGTCAAAGTCGAGCCAACCA", "PBM binding z-score": 7.41},
      {"sequence": "AGAATGAGGTCATTAAGATCAGGGAATTGCGGTC", "PBM binding z-score": 6.05},
      {"sequence": "AATACAAGGTCATCGTAGGCCAGAGTACGCACAG", "PBM binding z-score": 5.75},
      {"sequence": "CGTCCAAGGTCATAGGGGGTCAGTGAAGACAGAT", "PBM binding z-score": 6.34},
      {"sequence": "TGTCAAAGTTCAAAGGTGACGTAAGTATCCACAC", "PBM binding z-score": 6.09},
      {"sequence": "CCTACTGGTCCAAGGTCATTGATCAGTCAAAGCA", "PBM binding z-score": 3.59},
      {"sequence": "AATAAAGGGTCATCGTAGGCCAGAGTACGCACAG", "PBM binding z-score": 5.96},
      {"sequence": "CAAACAAGGTCACCGGAAGGTCAAAGTCCGCATG", "PBM binding z-score": 6.58},
      {"sequence": "ATCAAAAGGTCGAGGTGAGTATAGAGAAAGGGAA", "PBM binding z-score": 4.75},
      {"sequence": "GCTTACGGGTCCAAGGTTATAGCATGAATAGAAT", "PBM binding z-score": 1.78},
      {"sequence": "AGAATGAGGTCACCAAAGATCAGGGAAACGCTTG", "PBM binding z-score": 6.33},
      {"sequence": "GCTAGTTGGTCAGTAAAATGTCACACACCGGTCG", "PBM binding z-score": -0.0403},
      {"sequence": "TATACAAGGTCAAAGGCCAGAGTACGAATGTCGA", "PBM binding z-score": 6.24},
      {"sequence": "CGTACAAGGTCAAAGGTCAGTGAAGAGATGACGG", "PBM binding z-score": 7.11},
      {"sequence": "TTGCCTAGGTCATTGGGCCAGTATAGTACGCATC", "PBM binding z-score": 3.86},
      {"sequence": "TGTCAACGTTCAAAGGTAACGTAAGTATCCACAC", "PBM binding z-score": 1.49},
      {"sequence": "CTACCAAGGTCAACAAGGTCGTTGATTACTATTC", "PBM binding z-score": 6.16},
      {"sequence": "CGAACAAGGTCATTGACAGGACAGTGAATAGTAA", "PBM binding z-score": 5.93},
      {"sequence": "CGTCCAAAGTCAAAGGTCAGTGAAGAGATGACGG", "PBM binding z-score": 5.06},
      {"sequence": "CGTCAAAGTTCAACTGAGGTAACGTAAAGCACGC", "PBM binding z-score": 5.29},
      {"sequence": "TCTATTAGTTGATTAGGGCAACCGAAACAGCGGA", "PBM binding z-score": 1.05}
    ]}
  ]
}
